# ± gives the standard deviation.
# Tested on: MILI (PIWIL2) piRISC loaded with L1MC piRNA (26 nt)
# Assay: pre-steady-state target cleavage rate (min^-1); guide: L1MC piRNA 5'p-UAACUAAAUACUAUGCAAGCUGUAGG; MIWI and MILI are mouse PIWI proteins and EfPiwi is from a freshwater sponge; tags in brackets are library labels; higher = faster piRNA-guided slicing of the target
# Details: auxiliary factor: 500 nM mouse GTSF1
# Method in brief: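 For Cleave-'n-Seq, a transcribed, DNA-blocked target RNA library […] met 1 nM active affinity-purified piRISC with one synthetic guide at 33 °C for 0–8 or 0–960 min in HEPES–potassium acetate buffer, with or without 500 nM GTSF1 partner protein. Uncleaved targets were sequenced and normalised to depth and weakly complementary targets, with three trials pooled and k3 capped at 0.0001 min^-1. A burst-and-steady-state fit supplied the pre-steady-state cleavage rate.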
# 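Further: 1 nM active piRISC with 0.1 nM target library at 33 °C single turnover.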
row,Sequence,pre-steady-state target cleavage rate
1,UCCUGGAUGAGCUUGCAUAGUAUUAAGUUA,0.194 ± 0.029
2,UCCUGGAUGAGCUUGCAUAGUUUUUAGUUA,0.0248 ± 0.0073
3,UCCUGCUACAGUCUUGCAUAGUAUUUAGUUA,0.222 ± 0.021
4,UCCUGGUACAGGCUUGCAUAGUAUUUAGUUA,0.203 ± 0.026
5,UCCUCCUACUGCUUGGAUAGUAUUUAGUUA,0.223 ± 0.016
6,UCCUGGAUCAGUCUUGCAUAGUAUUUAGUUA,0.212 ± 0.016
7,UCCUGGAACACGAUGCAUAGUAUUUAGUUA,0.14 ± 0.017
8,UCCUGGAUCAGCAUGCAUAGUAUUUAGUAA,0.246 ± 0.012
9,UCCUGGAACAGCUACCAUAGUAUUUAGUUA,0.174 ± 0.016
10,UCCUCCUACAGCUUGGAUAGUUUUUAGUUA,0.0664 ± 0.0092
11,UCCUCCUACAGGUUGCAUUGUAUUUAGUUA,0.152 ± 0.012
12,UCCUGGAACAGCUUGCAUGGUAUUUAGUUA,0.283 ± 0.022
13,UCCUGGUACAGCUUGCAUAAUAUUUAGUUA,0.338 ± 0.068
14,UCCUGGAUGUGCUUGCAUAGUGUUUAGUUA,0.0653 ± 0.013
15,UCCUGGAACUGCUUGCAUAGUAUUUAGUAA,0.171 ± 0.015
16,UCCUACUACAGCUUGCAUAGUAUUUAGUUA,0.294 ± 0.02
17,UCCUGCUACACCUUGCAUAGUAUUUAGUUA,0.214 ± 0.018
18,UCCUGGAUCAGCUUGCAUCGUAUUUAGUUA,0.0942 ± 0.012
19,UCCUGCUACAGCUGCAUAGUAUUUAGUUA,0.271 ± 0.02
20,UCCUGGUACAGCUUGCAUAGUAUUUUGUUA,0.118 ± 0.024

row,Sequence,pre-steady-state target cleavage rate
1,UCCUGCUUCAGCUUGCAUAGUAUUAAGUUA,0.13 ± 0.02
2,UCCUCCUAGAGCUUGCAUUGUAUUUAGUUA,0.213 ± 0.012
3,UCCUCCUACAGCUUGCAUGGUAUUUAGUUA,0.413 ± 0.019
4,UCCUCCUACAGCUUGCAAGUAUUUAGUUA,0.155 ± 0.017
5,UCCUGCUACAGCUUGCAUAGUAUUUAGUCUA,0.116 ± 0.02
6,UCCUGCUACAGCAUGCAUAGUAUUUAGUUA,0.353 ± 0.022
7,UCCUGGAUCAGCUAGCAUAGUAUUAAGUUA,0.247 ± 0.019
8,UCCUGGAACAGCAUGCAUAGUUUUUAGUUA,0.0418 ± 0.011
9,UCCUCCAUCAGCUUGCAUAGUAUUUAGUAA,0.165 ± 0.024
10,UCCUGGAUCAGCUUGCAUAGUAUUUCGUUA,0.147 ± 0.034
11,UCCUGGUUCAGCUUGCAUAGUUUUUAGUUA,0.0483 ± 0.013
12,UCCUGCUACGCUUGCAUAGUAUUUAGUUA,0.291 ± 0.025
13,UCCUGGAUGACCUUGCAUAGUAUUUAGUUA,0.177 ± 0.023
14,UCCUGGUUCAGCAUGCAUAGUAUUUAGUUA,0.199 ± 0.026
15,UCCUCCUAGAGCUUGGAUAGUAUUUAGUUA,0.217 ± 0.013
16,UCCUGCUUCAGCUUGGAUAGUAUUUAGUUA,0.268 ± 0.015
17,UCCUGGAACAGGUUGCAUAGUAUUUAGUAA,0.232 ± 0.02
18,UCCUCCUACACCUUGGAUAGUAUUUAGUUA,0.182 ± 0.026
19,UCCUGCUACAGCUUUGCAUAGUAUUUAGUUA,0.263 ± 0.02
20,UCCUGGAACACGUUGCAUAGUAUUUAGUUA,0.193 ± 0.014

# Source: the supplement of paper PMC10338343
